The emibetuzumab library of Makowski et al. (2022)
The list shows a part of the results. No count for the full screen is at hand.

B1: VH:VL chains; a variant is named by its letters at X, in order (parent)
chain 1: QVQLVQSGAEVKKPGASVKVSCKASGYTFTDYXMHWVRQAPGQGLEWMGXVNPNXXXTTYNQKFEGRVTMTTDTSTSTAYMELRSLRSDDTAVYYCARXNXLDXWGQGTTVTVSS
chain 2: DIQMTQSPSSLSASVGDRVTITCSVSSSVSSIYLHWYQQKPGKAPKLLIYSTSNLASGVPSRFSGSGSGTDFTLTISSLQPEDFATYYCQVYSGYPLTFGGGTKVEIK

Variants of: B1
Assay: yeast display scFab, FACS + sequencing
Settings: with MET
Summary of the method: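 Round-3 sorted and input populations from a heavy-chain CDR mutant scFab yeast library were deep sequenced in two replicates. Sorting used FACS on cells labelled for 3 h at room temperature with 1 nM HGFR-Fc and anti-Myc in PBSB with 1% milk, keeping the top 50% antigen-positive cells. Any sequence seen in both antigen-positive samples was called a binder, while one seen only in the input was called a non-binder.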

Row | Variant | antigen binding call
1 | YTAAADLV | no binding
2 | YETEGDVF | no binding
3 | YRRGGASD | binds
4 | DAGGGAVY | no binding
5 | YTGRAALA | no binding
6 | YRGKGALA | binds
7 | YRKGAALA | binds
8 | YRGRSALA | binds
9 | YRKKGDLA | no binding
10 | YRGKGSLA | binds
11 | VTGTGDGV | no binding
12 | AETKGAVA | no binding
13 | DGGENAGD | no binding
14 | VAGGDAVV | no binding
15 | YRGKSALA | binds
16 | FREGGAVS | no binding
17 | FAAGSSGS | no binding
18 | FAAGGAAS | binds
19 | FAGGSFAS | binds
20 | FAGTSVGS | no binding

Row | Variant | antigen binding call
21 | FRGGGAVS | binds
22 | FAAGGAWA | no binding
23 | FAGGGFAV | no binding
24 | FRGGGSVS | binds
25 | DTERDDAV | no binding
26 | DGGTGDVF | no binding
27 | FAGGGAGS | binds
28 | FAGGGASD | no binding
29 | FAGGGAGA | no binding
30 | YTEEGDWV | no binding
31 | SAAGGDVA chain 1 L45S | no binding
32 | YEKGGDVD | no binding
33 | YRKGSALD | binds
34 | YRKGSAGD | binds
35 | YEGGGDGD | no binding
36 | YEKGGAGD | binds
37 | YRKGTAGD | binds
38 | YRRANFLD | no binding
39 | YAGEGDGA | no binding
40 | VTTADDWV | no binding

Row | Variant | antigen binding call
41 | YKGRGVVV | binds
42 | YRGKGVGV | no binding
43 | SKEGGVGV | no binding
44 | YKERDVGV | no binding
45 | YKGRGVGV | binds
46 | YKGKGVGV | binds
47 | DKGRSVGV | no binding
48 | AARADDGS | no binding
49 | SAAGGDGV chain 1 L45S | no binding
50 | FRRGGSVD | binds
51 | FGRGGVGD | no binding
52 | FRERGAGY | no binding
53 | FRRGGAGD | binds
54 | FRRGGAVD | binds
55 | FTEEGAGD | no binding
56 | FTETGAGD | no binding
57 | FRERGAGD | binds
58 | VATGDFGV | no binding
